Data as given in PubChem BioAssay (NCATS).
Inconclusive results are not listed. A number with no mark means an inactive call. The source made the active and inactive calls. The call rests on the fitted dose curve; in most records, active means well fitted inhibition curve with a large enough effect; inconclusive means small, poorly fitted or top-dose-only effect; inactive means no such curve, though single readings can be large or run the other way.
On the % scale 0 is the no-effect control and ±100 the full control effect; potency means the concentration at half of the fitted maximal effect.

The molecules below were run against Tumor susceptibility gene 101 protein (Homo sapiens) (UniProt Q99816) (assay: qHTS Assay for Iinhibitors of HIV-1 Budding by Blocking the Interaction of PTAP/TSG101: Hit Validation (AID 651600; further: nearly all actives have a fitted effect of over 70% in size)). Details: PTAP peptide/TSG101 UEV interaction, biochemical assay; series mostly up to 57.5 µM; activity change, negative = inhibition: at the top concentration.
Sequence of Tumor susceptibility gene 101 protein (Homo sapiens) (Q99816 whole entry, looked up): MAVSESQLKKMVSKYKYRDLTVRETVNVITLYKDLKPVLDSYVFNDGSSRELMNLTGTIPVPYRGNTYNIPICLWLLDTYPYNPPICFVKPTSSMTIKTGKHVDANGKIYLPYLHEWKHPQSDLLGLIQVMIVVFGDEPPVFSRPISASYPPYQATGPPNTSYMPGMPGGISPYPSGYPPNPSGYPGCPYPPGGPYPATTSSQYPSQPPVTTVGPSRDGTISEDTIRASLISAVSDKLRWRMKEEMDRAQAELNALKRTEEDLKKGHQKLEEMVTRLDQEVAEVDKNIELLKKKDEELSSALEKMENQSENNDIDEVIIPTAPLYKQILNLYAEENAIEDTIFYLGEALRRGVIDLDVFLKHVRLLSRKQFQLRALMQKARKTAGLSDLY
How it was run: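 Measuring PTAP–Tsg101 interaction by FP: protein at 10 uM and fluorescent peptide at 50 nM (final), buffer 10 mM HEPES pH 7.5 with 0.15 M NaCl, 3 mM EDTA, 0.1 mM TCEP, 0.01% Tween 20; 20 min incubation, r.t.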
For `COc1ccc(CNS(=O)(=O)c2cc3c(cc2Cl)N(C(C)=O)CCO3)cc1`, the “activity change, negative = inhibition” value was -1.31%. `Nc1c(C(=O)c2cccs2)sc2nsc(SCCN3CCCCC3)c12` was tested, and the Potency was 14.6 µM (active). In the case of `O=C(NCc1cccc(C(F)(F)F)c1)c1cccc2c1C(=O)c1ccc(N3CCC(Cc4ccccc4)CC3)cc1S2(=O)=O`, the Potency is reported as 14.6 µM (active). In the case of `CCCn1c(=N)c(S(=O)(=O)c2ccccc2)cc2c(=O)n3cccc(C)c3nc21`, the “activity change, negative = inhibition” value is reported as 12.9%. `O=C(O)c1ccc(-n2c(-c3ccc(Br)cc3)n[nH]c2=S)cc1` was tested, and the “activity change, negative = inhibition” value was -23.7%. `Cc1ccc(CSc2nnc3c(n2)OC2(Nc4ccccc4-3)C(=O)Nc3ccc(F)cc32)cc1` (stereo not given) was tested, and the “activity change, negative = inhibition” value was -4.93%. In the case of `CCOc1ccc(NC(=O)c2ccc3c(c2)CCN3S(C)(=O)=O)cc1`, the “activity change, negative = inhibition” value is reported as 2.45%. With `COc1cc2c(cc1OC)-c1cc3ccc4c(c3c[n+]1CC2)OCO4` the Potency was 13 µM (active). With `CCc1cccc(CC)c1NC(=O)CSc1nnc(C2CC2)n1C` the “activity change, negative = inhibition” value was -0.886%. With `CSc1nc(-c2cccs2)c(C#N)c(=O)[nH]1` the “activity change, negative = inhibition” value was -23.6%. `Cc1cc(Nc2cccc(Cl)c2C)n2ncnc2n1` was tested, and the “activity change, negative = inhibition” value was 2.07%. For `C1=C(c2ccc(-c3ccccc3)cc2)Nc2ncnn2C1c1ccco1` (stereo not given), the “activity change, negative = inhibition” value was -0.79%. `O=C1CCCC2=C1Sc1ccc(Cl)cc1N2` was tested, and the “activity change, negative = inhibition” value was 6.23%. `CCCCn1c(SCC(=O)c2cc(OC)ccc2OC)nc2cc(S(N)(=O)=O)ccc21` was tested, and the “activity change, negative = inhibition” value was 3.21%. With `CCCN(CCC)S(=O)(=O)c1ccc(C(=O)OCCN2C(=O)c3cccc4c(N5CCOCC5)ccc(c34)C2=O)cc1` the Potency was 18.3 µM (active). With `CN(C)c1ccc(N=Cc2nc(-c3ccccc3)oc2O)cc1` the Potency was 18.3 µM (active). `CCOC(=O)c1c(C)oc2c1c(CN1CCN(C(=O)OCC)CC1)c(O)c1ccccc12` was tested, and the “activity change, negative = inhibition” value was -5.85%. In the case of `COc1ccc(OC)c(/C=C(\C#N)c2nc(-c3ccc(F)cc3)cs2)c1`, the “activity change, negative = inhibition” value is reported as -0.321%. `CCOc1ccc(NC(=O)N(C2CCCCC2)C(C)c2ccncc2)cc1` (stereo not given) was tested, and the “activity change, negative = inhibition” value was -6.89%. For `COc1ccc(OC)c(S(=O)(=O)Nc2cc3c(cc2C)n(C)c(=O)c(=O)n3C)c1`, the “activity change, negative = inhibition” value was -17.1%. In the case of `Cc1ccccc1-c1ccc(/C=C2/SC(N3CCOCC3)=NC2=O)o1`, the “activity change, negative = inhibition” value is reported as 6.42%. With `Cc1ccc(NC(=O)/C(C#N)=C(\N)C(Cl)(Cl)Cl)nc1` the Potency was 18.3 µM (active). In the case of `CC(C)(C)OC(=O)NC(Cc1ccccc1)C(=O)N1CCC(C(=O)NCC(=O)Nc2ccc(F)cc2)CC1` (stereo not given), the “activity change, negative = inhibition” value is reported as 0.595%. `CC1=CC(=C(C#N)c2nc3ccccc3s2)C=C(C)N1c1ccc(F)cc1` was tested, and the Potency was 18.3 µM (active). For `CN1c2ccc(C=O)c3c(C=O)ccc(c23)N(C)C1(C)C`, the “activity change, negative = inhibition” value was 10.5%. For `CC1C2C(c3ccccc3)N(C)C(=O)N(C)C2N(C)C(=O)N1C` (stereo not given), the “activity change, negative = inhibition” value was -7%. With `O=C1NC(c2ccco2)Nc2sc3c(c21)CCN(Cc1ccccc1)C3` (stereo not given) the “activity change, negative = inhibition” value was 10.5%. With `COc1ccc(C2=CC(c3ccco3)n3ncnc3N2)cc1` (stereo not given) the “activity change, negative = inhibition” value was -0.272%. For `COc1ccc(C(=O)c2sc3nc(C)cc(-c4cccs4)c3c2N)cc1`, the “activity change, negative = inhibition” value was -24.1%. In the case of `Cc1ccc(-c2nc(C=Nc3ccc(O)cc3)c(O)o2)cc1`, the “activity change, negative = inhibition” value is reported as -25.6%. With `CN(C)CCNc1ccc2ncn3c4ccc(O)cc4c(=O)c1c23` the Potency was 8.19 µM (active). `Cc1cc[n+](-c2[nH]c(=O)sc2/C=N/N=C(\[O-])c2ccccc2)cc1C` was tested, and the Potency was 10.3 µM (active). `Oc1oc(-c2ccccc2)nc1C=Nc1cccc2ccccc12` was tested, and the “activity change, negative = inhibition” value was 4.31%. With `CCCCC(=O)NC1=NC(=O)C(C)(C)S1` the “activity change, negative = inhibition” value was 0.827%. For `COc1ccccc1N1C(C)=CC(=C(C#N)c2nc3ccccc3s2)C=C1C`, the Potency was 25.9 µM (active). For `O=[N+]([O-])c1ccc(-c2cn3nc(-c4ccccc4)c(-c4ccccc4)nc3n2)cc1`, the “activity change, negative = inhibition” value was -4.2%. With `COC(=O)c1c(NC(=O)CC2Nc3cc(C)c(C)cc3NC2=O)sc(C)c1C` (stereo not given) the “activity change, negative = inhibition” value was 4.67%. `CSc1c(C#N)c(N)nc2sc(C(=O)c3ccc(Cl)c(Cl)c3)c(N)c12` was tested, and the “activity change, negative = inhibition” value was -25.9%. For `CC(C)c1nnc(N2C(=O)C(O)=C(C(=O)c3cccs3)C2c2ccccc2)s1` (stereo not given), the Potency was 8.19 µM (active). For `CC(OC(=O)c1c2c(nc3ccccc13)/C(=C\c1ccc3c(c1)OCO3)CCC2)C(=O)Nc1ccc(S(N)(=O)=O)cc1` (stereo not given), the Potency was 4.11 µM (active).
